Compound activity (PubChem)
KCNH2 WT inh: KCNH2 (human, wildtype) channel inhibition; Q12809; U2OS, BacMam KCNH2, thallium flux FluxOr; hits give low values; activity change, % at 1.84 µM; actives 0.37% (n = 340,000); AID 720551;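 active = maximum activity change below -70%; inconclusive = maximum activity change between -70% and -50%; inactive = maximum activity change above -50%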; also: % is scaled to controls: 0 for no effect and ±100 for the full control effect
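U2OS cells were transduced with wild-type KCNH2 virus (2.03 x 10^8 / mL) for 4 h at room temperature, then cultured overnight at 37 C. Thallium flux was read with FluxOr dye. Rate constants were normalized to DMSO controls.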
TRPV1 ag: agonists of human vanilloid receptor 1 (TRPV1). Q8NER1. TRPV1-expressing cells, Fluo-8 calcium influx, agonist mode. activation, % at 8.33 µM. actives 0.19% (n = 320,000); in the data active = activation above about 80%; inconclusive = between about 30% and that limit; also: 0% is about no effect
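Cells expressing TRPV1 were dye-loaded with Fluo-8 and read kinetically: 10 s baseline, 3 min after compound (agonist portion), then 2 min after EC20 capsaicin (allosteric enhancer portion). Calcium-bound dye fluorescence at 480/520 nm.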
TRPV1 PAM: human TRPV1 potentiation | TRPV1-expressing cells, Fluo-8 calcium influx, capsaicin EC20 potentiation | potentiation, % at 8.33 µM | actives 0.02% (n = 320,000) | AID 540277; in the data active = potentiation above about 80%; inconclusive = between about 30% and that limit; also: 0% is about no effect
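TRPV1-expressing cells were cultured overnight at 35.5C and loaded with Fluo-8 calcium dye for 40 to 90 min at room temperature. After a 10 s baseline, compound was added and calcium influx was read kinetically for 3 min (ex 480/em 520 nm).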
KCNH2 3.1 block: blocks the human KCNH2 3.1 channel isoform | U2OS KCNH2 3.1, thallium flux FluxOr; hits give low values | activity change, % (tested at about 1.8 µM) | actives 0.95% (n = 340,000) | AID 720553;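 active = maximum activity change below -70%; inconclusive = maximum activity change from -70% to -50%; inactive = maximum activity change above -50%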;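 also: thallium influx rate constant from kinetic fluorescence after stimulation buffer; % is scaled to controls: 0 for no effect and ±100 for the full control effect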
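Kinetic fluorescence (2 min after stimulation buffer) measures Tl+ influx through KCNH2 3.1 expressed by viral transduction in U2OS cells; the rate constant is normalized against DMSO controls serving as positive and negative references.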
ClpP mod: qHTS Assay for Activators of ClpP. ATP-dependent Clp protease proteolytic subunit (Bacillus subtilis (strain 168)), P80244. purified B. subtilis ClpP, FRET peptide cleavage, 20 min. Potency, µM (highest dose often 57.5 µM), for inactives: top-dose activity change, negative = active. actives 1.9% (n = 340,000). AID 651965, 2013; active = well fitted falling curve with a large enough effect; inconclusive = small, poorly fitted or top-dose-only effect; inactive = no such curve, though single readings can be large or run the other way; also: potency is read from the fitted curve at half-maximal effect; the source files actives as falling curves though it sought activators and does not explain the sign; nearly all actives have a fitted effect of over 65% in size
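Buffer: 100 mM Tris/HCl pH8, 100 mM KCl, 0.05% low protease BSA, 2.5% glycerol, 0.01% Tween-20. ClpP 10 microg/mL final; 20 min RT; delta FRET normalized to ADEP and DMSO controls.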
p53 reactivation: restores transcriptional activity of mutant p53; H1299 p53-A138V BP100-luciferase reporter, luminescence, 24 h; Potency, µM (highest dose often 92.2 µM), for inactives: at the highest dose activity change, positive = activation, actives largely listed as activators; actives 0.063% (n = 320,000); active = well fitted activation curve with a large enough effect; inconclusive = small, poorly fitted or top-dose-only effect; inactive = no such curve, though single readings can be large or run the other way; also: potency is read from the fitted curve at half-maximal effect; % of control where 0% means no effect; nearly all actives have a fitted effect of over 45% in size
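H1299 (p53-null), stable ts p53-A138V + BP100-Luc; 1000 cells/well, Opti-MEM/10% FBS; cpd 4 pt, 1:5; 24 h, 37 deg C, 5% CO2; detection reagent 10 min RT; luminescence.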
An asterisk follows results filed as active. An excerpt weighted towards active compounds, which were near 2.6% of everything screened.

For Cc1nc(NCCN2CCOCC2)c2oc3ccccc3c2n1 the results were KCNH2 WT inh -0.4, TRPV1 ag 0.4, TRPV1 PAM -3.3, KCNH2 3.1 block -7.3, ClpP mod -2.8% and p53 reactivation -6.3%.
Screening O=C(C1CCCN(c2ncnc3c2nc2n3CCCCC2)C1)N1CCN(c2cccc(Cl)c2)CC1 (configuration not stated) returned KCNH2 WT inh 13.6, TRPV1 ag 18.8, TRPV1 PAM -5.1, KCNH2 3.1 block -139.2*, ClpP mod -0.7% and p53 reactivation 21.7%.
For Cn1c(=O)oc2cc(S(=O)(=O)NCCC(=O)Nc3ccc(F)cc3F)ccc21 the results were ClpP mod -0.1%.
For CC(C)(C)C(=O)CSc1ncnc2c1cnn2Cc1ccccc1 the results were KCNH2 WT inh -3.9, TRPV1 ag 90.2*, TRPV1 PAM -12.8, KCNH2 3.1 block 22.0 and p53 reactivation 1.4%.
For COC(=O)c1ccccc1NC(=O)n1cc(C)cn1 the results were KCNH2 WT inh 2.8, TRPV1 ag 1.7, TRPV1 PAM -15.6, KCNH2 3.1 block 0.9, ClpP mod 31.6µM* and p53 reactivation -4.7%.
For O=C(NCc1ccco1)c1ccc(COc2ccccc2Cl)cc1 the results were KCNH2 WT inh 11.1, TRPV1 ag inconclusive, TRPV1 PAM -12.4, KCNH2 3.1 block 11.2, ClpP mod -1.6% and p53 reactivation 1.7%.
`N#Cc1c(N2CCCCC2)nc(N2CCCCC2)c2c1CCN(Cc1ccccc1)C2` gave KCNH2 WT inh -6.7, TRPV1 ag 7.5, TRPV1 PAM -18.2, KCNH2 3.1 block -4.3, ClpP mod 11.2µM* and p53 reactivation 14.0%.
`O=C(COC(=O)/C=C/c1ccc(OC(F)F)cc1)Nc1cccc(S(=O)(=O)N2CCCC2)c1` gave KCNH2 WT inh 9.6, TRPV1 ag -1.1, TRPV1 PAM 9.5, KCNH2 3.1 block -84.5*, ClpP mod -3.9% and p53 reactivation -1.5%.
Cc1cc2nc(C3CCCCC3)c(Cc3cccc(F)c3)n2c(C)c1Br was read as ClpP mod -2.0%.
COc1ccc(NC(=O)C2=CC(c3ccc(C)cc3)=NS(=O)(=O)N2C)cc1 was read as KCNH2 WT inh 9.2, TRPV1 ag 10.2, TRPV1 PAM inconclusive, KCNH2 3.1 block -2.7, ClpP mod 1.1% and p53 reactivation 7.1%.
COC(=O)c1c(NC(=O)c2c(C)noc2C)sc2c1CCCCCC2 was read as TRPV1 ag -0.5, TRPV1 PAM 5.7 and p53 reactivation 26.1%.
`COc1cccc(-c2nc(CCl)cs2)c1OC` gave KCNH2 WT inh 7.5, TRPV1 ag -1.5, TRPV1 PAM 20.5, KCNH2 3.1 block -4.5, ClpP mod -3.5% and p53 reactivation -1.1%.
`COc1ccc2nc(SCc3cccc(C)c3)nc(C)c2c1` gave KCNH2 WT inh 2.2, TRPV1 ag 3.5, TRPV1 PAM -37.0, KCNH2 3.1 block -29.1, ClpP mod 25.1µM* and p53 reactivation inconclusive.
COc1ccc(C(=O)C[n+]2cccc3cc(Cl)ccc32)cc1 was read as ClpP mod -2.3%.
O=C(Cc1ccccc1)Nc1ccc2oc(-c3cccnc3)nc2c1 was read as KCNH2 WT inh -14.6, TRPV1 ag 24.5, TRPV1 PAM -15.9, KCNH2 3.1 block 1.2, ClpP mod 28.2µM* and p53 reactivation 3.8%.
O=C(c1ccc(S(=O)(=O)N2CCCC2)cc1)N1CCCCC1 was read as KCNH2 WT inh 3.4, TRPV1 ag -1.2, TRPV1 PAM 5.0, KCNH2 3.1 block -3.5, ClpP mod 1.3% and p53 reactivation -2.4%.
`C[C@@]12C(=O)Nc3ccc(Br)cc3C(=O)N1[C@H]1c3cc(Cl)ccc3OC[C@@H]1[C@@H]2c1ccccc1` gave KCNH2 WT inh -2.7, TRPV1 ag 4.7, TRPV1 PAM -40.6, KCNH2 3.1 block -74.3*, ClpP mod -6.5% and p53 reactivation -1.8%.
For Cc1ccc(N2C(=O)c3ccccc3NC2c2ccccc2O)cc1 (configuration not stated) the results were KCNH2 WT inh -15.8, TRPV1 ag -6.1, TRPV1 PAM -1.8, KCNH2 3.1 block -14.2, ClpP mod 4.0% and p53 reactivation inconclusive.
`Cc1ccc(-n2nc(C(=O)N3CCOCC3)cc2-c2ccc(Cl)cc2)cc1` gave KCNH2 WT inh -32.4, TRPV1 ag 89.1*, TRPV1 PAM 0.9, KCNH2 3.1 block inconclusive, ClpP mod -0.3% and p53 reactivation -9.7%.
Screening Clc1nc2ccccc2cc1-c1nnn(-c2ccccc2Br)n1 returned KCNH2 WT inh -73.2*, KCNH2 3.1 block -13.3 and ClpP mod -7.1%.
For c1ccc(Oc2nc3ccccc3n3cccc23)cc1 the results were KCNH2 WT inh 3.7, TRPV1 ag 4.7, TRPV1 PAM -1.6, KCNH2 3.1 block 3.7, ClpP mod 28.2µM* and p53 reactivation 0.6%.
For CN(C)Cc1c(OC(=O)c2ccc(N)cc2)ccc2ccccc12 the results were KCNH2 WT inh -6.4 and KCNH2 3.1 block 6.2.
`O=S(=O)(c1ccc(F)cc1)N1CCN(CC(O)COCc2cccs2)CC1` (configuration not stated) gave KCNH2 WT inh 1.4, TRPV1 ag 0.6, TRPV1 PAM 4.9, KCNH2 3.1 block -78.0*, ClpP mod -1.9% and p53 reactivation -5.2%.
`COc1ccc(Oc2c(C)oc3c(CN(C)C)c(O)ccc3c2=O)cc1` gave KCNH2 WT inh -16.6, TRPV1 ag -3.2, TRPV1 PAM -0.7, KCNH2 3.1 block -1.8, ClpP mod 28.2µM* and p53 reactivation 2.4%.
`Cc1ccc(C(=O)N2CCN(c3ccc(NC(=S)NC(=O)Cc4ccccc4)cc3)CC2)cc1` gave KCNH2 WT inh 4.7, TRPV1 ag -2.9, TRPV1 PAM 16.6, KCNH2 3.1 block -47.6, ClpP mod -1.8% and p53 reactivation -1.1%.
`Cc1cccc(Nc2nc(NCc3ccco3)c3ccccc3n2)c1` gave KCNH2 WT inh 21.3, TRPV1 ag -2.7, TRPV1 PAM -12.1, KCNH2 3.1 block -39.1, ClpP mod 20µM* and p53 reactivation -8.7%.
`COc1ccc(CNC(=O)c2ccccc2C(=O)O)cc1` gave KCNH2 WT inh 1.4, TRPV1 ag -1.3, TRPV1 PAM 2.2, KCNH2 3.1 block 3.4, ClpP mod 1.2% and p53 reactivation 1.8%.
`CC(N)c1csc(Nc2ccc(C(=O)NCCCO)cn2)n1` (configuration not stated) gave ClpP mod -14.2%.
